Laboratory results: PubChem BioAssay (EPA / NIEHS)
Records with an inconclusive call do not appear. Activity calls are given as the source filed them. How the source made its calls, unless noted: active means hit-call score of the fitted dose curve at least 0.9, where 1 is the maximum; inactive means score below 0.9.

Tests used:
[1] = biological target: Nuclear respiratory factor 1 (Homo sapiens) (UniProt Q16656); experiment: ATG_NRF1_CIS: Attagene CIS-FACTORIAL HepG2 Assay for human Nuclear Respiratory Factor 1 (NRF1) Orphan Gene (AID 2282987); conditions: HepG2 NRF1 cis-element reporter, Attagene multiplex; actives raise or lower the signal
Nuclear respiratory factor 1 (Homo sapiens), sequence (Q16656 whole entry, looked up): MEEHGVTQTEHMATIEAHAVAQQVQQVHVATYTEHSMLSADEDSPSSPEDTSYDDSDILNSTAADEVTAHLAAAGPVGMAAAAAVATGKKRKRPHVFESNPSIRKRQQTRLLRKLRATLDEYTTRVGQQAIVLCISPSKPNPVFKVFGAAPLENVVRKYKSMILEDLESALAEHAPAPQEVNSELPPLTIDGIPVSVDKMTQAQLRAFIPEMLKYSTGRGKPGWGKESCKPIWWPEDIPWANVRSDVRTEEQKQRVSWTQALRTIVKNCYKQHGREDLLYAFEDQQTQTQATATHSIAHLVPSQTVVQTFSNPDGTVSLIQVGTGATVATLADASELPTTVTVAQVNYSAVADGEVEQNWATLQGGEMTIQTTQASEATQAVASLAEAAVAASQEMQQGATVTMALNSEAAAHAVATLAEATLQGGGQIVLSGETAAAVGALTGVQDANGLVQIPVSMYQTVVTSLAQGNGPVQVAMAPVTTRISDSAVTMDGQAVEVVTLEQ
Outline: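 Endogenous factor activity was captured via cis-element-driven reporter transcripts in HepG2 cells. Following 24 h chemical treatment, transcripts were quantified by RT-PCR and capillary electrophoresis.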

[2] = ATG_NFI_CIS: Attagene CIS-FACTORIAL HepG2 Assay for human Nuclear Factor I (NFI) (AID 2282989); conditions: HepG2 cis-regulatory reporter, NFI response element transcription; actives raise or lower the signal
Outline: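 Cells: human liver HepG2, transiently transfected with promoter-regulated reporter transcription units. Exposure 24 h. Detection: fluorescent RT-PCR products separated by capillary electrophoresis, normalised to DMSO negative control.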

[3] = biological target: Myc proto-oncogene protein (Homo sapiens) (UniProt P01106); experiment: ATG_Myc_CIS: Attagene CIS-FACTORIAL HepG2 Assay for human Myelocytomatosis (Myc) Proto-Oncogene Transcription Factor (AID 2282990); conditions: HepG2, Attagene cis-reporter transcription factor activity; actives raise or lower the signal
Myc proto-oncogene protein (Homo sapiens), sequence (P01106 whole entry, looked up, the tested form may be a part): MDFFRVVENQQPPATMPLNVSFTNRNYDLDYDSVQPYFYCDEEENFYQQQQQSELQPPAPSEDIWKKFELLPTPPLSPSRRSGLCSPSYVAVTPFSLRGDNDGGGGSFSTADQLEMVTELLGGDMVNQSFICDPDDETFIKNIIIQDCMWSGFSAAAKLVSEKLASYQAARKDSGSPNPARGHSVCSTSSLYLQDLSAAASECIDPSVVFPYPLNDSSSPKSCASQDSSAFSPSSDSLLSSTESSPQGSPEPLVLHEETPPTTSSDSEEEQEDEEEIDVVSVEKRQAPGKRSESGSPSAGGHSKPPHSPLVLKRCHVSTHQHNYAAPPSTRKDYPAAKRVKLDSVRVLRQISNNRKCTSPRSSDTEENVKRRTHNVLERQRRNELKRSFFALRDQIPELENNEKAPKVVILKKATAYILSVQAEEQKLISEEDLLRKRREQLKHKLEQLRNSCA
Outline: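 After 24 h chemical treatment of HepG2 cells carrying multiplexed cis-regulated reporter constructs, reporter transcripts quantified by RT-PCR and capillary electrophoresis of fluorescent fragments. Gain or loss fitted against DMSO baseline.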

[4] = ATG_NF_kB_CIS: Attagene CIS-FACTORIAL HepG2 Assay for human Nuclear Factor Kappa B (NF-kB) (AID 2282991); conditions: HepG2 Attagene cis-factorial NF-kB reporter mRNA; actives raise or lower the signal
Outline: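 After 24 h compound incubation, transfected HepG2 cells yield total RNA; reporter cDNA is PCR-amplified, end-labelled with 6-FAM, HpaI-digested and analysed on a genetic analyser. Endogenous factor activity, DMSO-referenced bidirectional fit.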

[5] = ATG_NRF2_ARE_CIS: Attagene CIS-FACTORIAL HepG2 Assay for human Nuclear Factor Erythroid 2 Related Factor 2 (NFR2) response to Antioxidant Response Elements (ARE) (AID 2282992); conditions: HepG2 Attagene ARE/NRF2 reporter, transcription factor activity; actives raise or lower the signal;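 on AC50: reporter mRNA level measured by RT-PCR and capillary electrophoresis fluorescence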
Outline: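 Readout: reporter mRNA quantified by RT-PCR plus FAM-labelled primer extension, HpaI digestion and capillary electrophoresis, 24 h after dosing transfected HepG2 cells. Gain or loss of signal is fitted bidirectionally against DMSO baseline.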

[6] = ATG_Oct_MLP_CIS: Attagene CIS-FACTORIAL HepG2 Assay for human Octamer-Binding Transcription Factor (Oct) (AID 2282993); conditions: HepG2 Attagene cis-factorial Oct reporter, mRNA; actives raise or lower the signal
Outline: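 HepG2, transient MRTU transfection, cis promoter elements; 24 h dosing; RT-PCR/CE fluorescence read-out of reporter mRNA; fit both directions vs DMSO.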

[7] = biological target: Cellular tumor antigen p53 (Homo sapiens) (UniProt P04637); experiment: ATG_p53_CIS: Attagene CIS-FACTORIAL HepG2 Assay for human p53 Transcription Factor (AID 2282994); conditions: HepG2 p53 cis-element reporter, Attagene mRNA; actives raise or lower the signal
Cellular tumor antigen p53 (Homo sapiens), sequence (P04637 whole entry, looked up): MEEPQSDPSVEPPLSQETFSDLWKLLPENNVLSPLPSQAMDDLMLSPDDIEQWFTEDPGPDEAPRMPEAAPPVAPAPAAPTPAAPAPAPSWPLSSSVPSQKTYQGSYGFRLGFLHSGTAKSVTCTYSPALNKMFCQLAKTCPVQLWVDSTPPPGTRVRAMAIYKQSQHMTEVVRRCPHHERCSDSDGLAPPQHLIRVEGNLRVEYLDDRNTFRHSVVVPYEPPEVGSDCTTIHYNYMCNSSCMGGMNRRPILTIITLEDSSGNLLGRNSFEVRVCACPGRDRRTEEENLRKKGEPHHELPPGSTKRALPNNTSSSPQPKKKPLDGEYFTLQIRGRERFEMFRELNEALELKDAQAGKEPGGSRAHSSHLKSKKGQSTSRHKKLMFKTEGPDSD
Outline: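 Read-out: reporter mRNA by RT-PCR plus capillary electrophoresis with fluorescence detection. Human HepG2 liver cells carried transfected multi-reporter cis-element constructs, dosed 24 h. Gain or loss of signal fitted bidirectionally against DMSO control.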

[8] = BSK_3C_TissueFactor: BioMAP Diversity Plus: 3C Assay for Tissue Factor Biomarker Activity (AID 2282997); conditions: BioMAP 3C HUVEC, tissue factor biomarker readout; actives raise or lower the signal
Outline: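 After a 24 h chemical exposure of primary human umbilical vein endothelial cells, Tissue Factor levels were quantified by ELISA.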

[9] = BSK_3C_uPAR: BioMAP Diversity Plus: 3C Assay for Urokinase-type plasminogen activator receptor (uPAR) Biomarker Activity (AID 2282998); conditions: BioMAP 3C HUVEC, uPAR biomarker ELISA; actives raise or lower the signal
Outline: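 A multiplexed primary-cell system built on human umbilical vein endothelium was used, with chemical present for 24 h before reading. Cell-surface uPAR was detected by ELISA; signal change in either direction counted against DMSO.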

[10] = BSK_3C_VCAM1: BioMAP Diversity Plus: 3C Assay for Vascular cell adhesion molecule 1 (VCAM1) Biomarker Activity (AID 2282999); conditions: BioMAP 3C HUVEC, VCAM1 ELISA, cytokine-stimulated; actives raise or lower the signal
Outline: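 Activity fitted in both directions relative to DMSO, with ELISA measurement of the surface marker on primary HUVEC (3C) at 24 h post-treatment; parallel SRB staining (0.1% SRB, TCA-fixed, 560 nm) flagged overt cytotoxicity.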

[11] = BSK_4H_Eotaxin3: BioMAP Diversity Plus: 4H Assay for Eotaxin 3 Biomarker Activity (AID 2283000); conditions: primary human endothelial cells (HUVEC); actives raise or lower the signal;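 further: CCL26 protein level quantified by ELISA in parallel with SRB cytotoxicity check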
Outline: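 Chemicals were added to human umbilical vein endothelium cultures, and Eotaxin-3 was quantified by ELISA at 24 h. Values were derived by bidirectional fitting with DMSO serving as negative control and activity baseline.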

[12] = biological target: human Peroxisome Proliferator-activated Receptor delta (PPARd), PPARD (gene 5467) (UniProt Q03181); experiment: ATG_PPARd_TRANS: Attagene TRANS-FACTORIAL HepG2 Assay for human Peroxisome Proliferator-activated Receptor delta (PPARd) (AID 2283002; active means hit-call score of the fitted dose curve at least 0.9, where 1 is the maximum)
human Peroxisome Proliferator-activated Receptor delta (PPARd), PPARD (gene 5467), sequence (Q03181 whole entry, looked up, the tested form may be a part): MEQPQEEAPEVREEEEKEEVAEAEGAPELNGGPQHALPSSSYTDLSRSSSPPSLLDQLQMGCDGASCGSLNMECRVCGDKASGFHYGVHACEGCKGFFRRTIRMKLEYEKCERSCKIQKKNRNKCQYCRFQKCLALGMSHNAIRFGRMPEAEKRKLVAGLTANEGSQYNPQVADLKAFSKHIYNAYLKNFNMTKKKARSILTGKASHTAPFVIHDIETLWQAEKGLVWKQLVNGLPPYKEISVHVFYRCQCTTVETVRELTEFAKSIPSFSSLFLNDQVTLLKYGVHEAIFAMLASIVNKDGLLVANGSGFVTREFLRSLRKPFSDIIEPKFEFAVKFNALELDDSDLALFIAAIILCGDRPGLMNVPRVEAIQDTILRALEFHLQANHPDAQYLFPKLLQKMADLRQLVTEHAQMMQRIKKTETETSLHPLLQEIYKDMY
Outline: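 Read-out is induced reporter mRNA, quantified by RT-PCR with fluorescent labelling and capillary electrophoresis after 24 h dosing. Cells are HepG2 transiently carrying multiple GAL4-UAS reporter units driven by exogenous NR-GAL4 chimeras; DMSO serves as baseline.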

[13] = biological target: Peroxisome proliferator-activated receptor gamma (Homo sapiens) (UniProt P37231); experiment: ATG_PPARg_TRANS: Attagene TRANS-FACTORIAL HepG2 Assay for human Peroxisome Proliferator-activated Receptor-gamma (PPARg) (AID 2283007; active means hit-call score of the fitted dose curve at least 0.9, where 1 is the maximum)
Peroxisome proliferator-activated receptor gamma (Homo sapiens), sequence (P37231 whole entry, looked up, the tested form may be a part): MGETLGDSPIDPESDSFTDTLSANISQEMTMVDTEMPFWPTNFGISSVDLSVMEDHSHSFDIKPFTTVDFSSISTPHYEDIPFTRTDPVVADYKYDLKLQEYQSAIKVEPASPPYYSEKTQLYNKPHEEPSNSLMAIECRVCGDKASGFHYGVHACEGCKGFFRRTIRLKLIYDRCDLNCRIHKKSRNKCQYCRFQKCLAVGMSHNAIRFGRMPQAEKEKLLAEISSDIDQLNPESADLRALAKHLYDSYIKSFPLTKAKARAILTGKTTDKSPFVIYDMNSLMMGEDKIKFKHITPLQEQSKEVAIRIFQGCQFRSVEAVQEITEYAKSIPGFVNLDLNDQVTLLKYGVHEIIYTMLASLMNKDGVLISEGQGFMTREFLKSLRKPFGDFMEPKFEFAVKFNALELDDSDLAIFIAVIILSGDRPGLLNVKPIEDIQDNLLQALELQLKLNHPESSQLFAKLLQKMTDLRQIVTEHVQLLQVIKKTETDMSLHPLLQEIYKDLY
Outline: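 Liver-derived HepG2 cells expressing an exogenous NR-Gal4 chimera alongside GAL4-UAS reporter genes; 24 h exposure. Fluorescence of reporter RT-PCR products, separated by capillary electrophoresis, gives mRNA induction relative to DMSO.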

[14] = biological target: Nuclear receptor subfamily 1 group I member 2 (Homo sapiens) (UniProt O75469); experiment: ATG_PXR_TRANS: Attagene TRANS-FACTORIAL HepG2 Assay for human Pregnane X Receptor (PXR) (AID 2283008; active means hit-call score of the fitted dose curve at least 0.9, where 1 is the maximum)
Nuclear receptor subfamily 1 group I member 2 (Homo sapiens), sequence (O75469 whole entry, looked up, the tested form may be a part): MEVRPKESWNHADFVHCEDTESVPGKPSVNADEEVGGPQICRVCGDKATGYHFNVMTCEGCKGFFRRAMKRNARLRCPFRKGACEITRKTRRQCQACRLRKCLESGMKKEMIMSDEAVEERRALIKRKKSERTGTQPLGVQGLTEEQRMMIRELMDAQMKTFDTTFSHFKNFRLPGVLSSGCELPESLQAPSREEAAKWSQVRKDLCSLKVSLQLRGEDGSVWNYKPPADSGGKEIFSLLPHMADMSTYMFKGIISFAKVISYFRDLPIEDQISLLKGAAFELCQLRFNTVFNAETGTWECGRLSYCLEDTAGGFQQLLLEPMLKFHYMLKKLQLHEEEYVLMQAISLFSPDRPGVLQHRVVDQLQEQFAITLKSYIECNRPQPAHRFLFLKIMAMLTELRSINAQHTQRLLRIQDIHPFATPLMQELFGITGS
Outline: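 Trans-factorial format: exogenous NR-Gal4 fusion activity, not endogenous factor, in transfected human HepG2 liver cells. After 24 h dosing, RNA isolated, reverse-transcribed, amplified and resolved by capillary electrophoresis; induction scored versus DMSO.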

[15] = biological target: human Peroxisome Proliferator-activated Receptor alpha (PPARa), PPARA (gene 5465) (UniProt Q07869); experiment: ATG_PPARa_TRANS: Attagene TRANS-FACTORIAL HepG2 Assay for human Peroxisome Proliferator-activated Receptor alpha (PPARa) (AID 2283001; active means hit-call score of the fitted dose curve at least 0.9, where 1 is the maximum)
human Peroxisome Proliferator-activated Receptor alpha (PPARa), PPARA (gene 5465), sequence (Q07869 whole entry, looked up, the tested form may be a part): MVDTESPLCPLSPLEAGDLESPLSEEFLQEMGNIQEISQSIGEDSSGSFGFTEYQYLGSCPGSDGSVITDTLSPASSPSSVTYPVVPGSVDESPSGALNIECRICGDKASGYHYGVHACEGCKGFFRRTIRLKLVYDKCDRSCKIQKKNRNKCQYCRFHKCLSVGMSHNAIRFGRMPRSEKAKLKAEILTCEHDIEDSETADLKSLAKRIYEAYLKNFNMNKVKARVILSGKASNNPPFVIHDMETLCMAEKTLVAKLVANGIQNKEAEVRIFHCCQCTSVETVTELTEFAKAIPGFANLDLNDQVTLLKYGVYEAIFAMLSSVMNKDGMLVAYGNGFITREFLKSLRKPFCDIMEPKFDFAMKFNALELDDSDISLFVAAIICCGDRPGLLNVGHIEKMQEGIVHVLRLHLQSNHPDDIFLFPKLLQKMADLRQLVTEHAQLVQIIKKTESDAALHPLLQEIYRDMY
Outline: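 Reporter transcripts quantified by RT-PCR plus capillary electrophoresis after 24 h treatment, fitted upward relative to DMSO. Cells: human HepG2 transiently carrying multiple GAL4-UAS reporter units driven by NR-Gal4 chimeras.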

[16] = BSK_3C_Proliferation: Cell Proliferation Assessment in the BioMAP Diversity Plus: 3C Assay (AID 2283006); conditions: primary human endothelial cells (HUVEC);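 on AC50: potency may reflect either rise or fall in cell number versus DMSO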
Outline: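 Cells (human umbilical vein endothelial, sub-confluent) receive test chemical; after 48 h they are fixed in 10% trichloroacetic acid, stained with 0.1% SRB and read at 560 nm. Activity is referenced to DMSO, fitting increases and decreases.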

[17] = biological target: human Retinoic Acid Receptor beta (RARb), RARB (gene 5915) (UniProt P10826); experiment: ATG_RARb_TRANS: Attagene TRANS-FACTORIAL HepG2 Assay for human Retinoic Acid Receptor beta (AID 2283004; active means hit-call score of the fitted dose curve at least 0.9, where 1 is the maximum)
human Retinoic Acid Receptor beta (RARb), RARB (gene 5915), sequence (P10826 whole entry, looked up): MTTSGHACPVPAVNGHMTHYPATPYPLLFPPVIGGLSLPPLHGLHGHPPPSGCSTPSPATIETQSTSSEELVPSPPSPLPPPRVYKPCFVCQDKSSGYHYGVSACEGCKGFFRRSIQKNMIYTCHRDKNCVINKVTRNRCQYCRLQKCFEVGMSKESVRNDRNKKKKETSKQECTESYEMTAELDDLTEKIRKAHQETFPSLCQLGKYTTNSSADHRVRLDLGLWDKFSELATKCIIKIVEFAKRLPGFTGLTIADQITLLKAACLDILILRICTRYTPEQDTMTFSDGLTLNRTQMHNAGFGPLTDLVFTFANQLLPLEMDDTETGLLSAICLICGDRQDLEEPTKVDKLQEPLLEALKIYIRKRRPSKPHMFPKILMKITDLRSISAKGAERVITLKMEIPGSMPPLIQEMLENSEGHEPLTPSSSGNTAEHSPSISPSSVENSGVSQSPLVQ
Outline: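 Transient transfection of HepG2 with multiple reporter units → chemical dosing, 24 h → total RNA isolation → RT with oligo(dT) → reporter-specific PCR, 6-FAM primer extension, HpaI digest → capillary electrophoresis. Positive direction vs DMSO control.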

[18] = biological target: Retinoic acid receptor alpha (Homo sapiens) (UniProt P10276); experiment: ATG_RARa_TRANS: Attagene TRANS-FACTORIAL HepG2 Assay for human Retinoic Acid Receptor alpha (RARa) (AID 2283005; active means hit-call score of the fitted dose curve at least 0.9, where 1 is the maximum;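 on AC50: potency for increased reporter signal meaning RARa activation over DMSO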)
Retinoic acid receptor alpha (Homo sapiens), sequence (P10276 whole entry, looked up, the tested form may be a part): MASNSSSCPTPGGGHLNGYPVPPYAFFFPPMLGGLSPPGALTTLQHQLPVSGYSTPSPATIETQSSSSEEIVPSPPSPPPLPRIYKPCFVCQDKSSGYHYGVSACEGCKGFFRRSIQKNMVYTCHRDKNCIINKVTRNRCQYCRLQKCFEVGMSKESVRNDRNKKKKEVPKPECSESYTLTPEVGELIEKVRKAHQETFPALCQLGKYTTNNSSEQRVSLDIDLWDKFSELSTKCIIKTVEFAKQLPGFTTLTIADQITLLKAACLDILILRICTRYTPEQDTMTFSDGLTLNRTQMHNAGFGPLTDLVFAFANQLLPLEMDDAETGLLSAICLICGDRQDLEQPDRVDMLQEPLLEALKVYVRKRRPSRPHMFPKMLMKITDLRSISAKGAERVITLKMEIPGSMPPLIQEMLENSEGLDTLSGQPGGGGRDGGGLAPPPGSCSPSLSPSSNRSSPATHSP
Outline: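 Reporter transcripts, measured by RT-PCR with fluorescent labeling and capillary electrophoresis after 24 h dosing, reflect activity of an exogenous human RARa–GAL4 fusion in transiently transfected HepG2. Fitted for increase relative to DMSO.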

[19] = biological target: human Retinoic Acid Receptor gamma (RARg), RARG (gene 5916) (UniProt P13631); experiment: ATG_RARg_TRANS: Attagene TRANS-FACTORIAL HepG2 Assay for human Retinoic Acid Receptor gamma (RARg) (AID 2283009; active means hit-call score of the fitted dose curve at least 0.9, where 1 is the maximum)
human Retinoic Acid Receptor gamma (RARg), RARG (gene 5916), sequence (P13631 whole entry, looked up, the tested form may be a part): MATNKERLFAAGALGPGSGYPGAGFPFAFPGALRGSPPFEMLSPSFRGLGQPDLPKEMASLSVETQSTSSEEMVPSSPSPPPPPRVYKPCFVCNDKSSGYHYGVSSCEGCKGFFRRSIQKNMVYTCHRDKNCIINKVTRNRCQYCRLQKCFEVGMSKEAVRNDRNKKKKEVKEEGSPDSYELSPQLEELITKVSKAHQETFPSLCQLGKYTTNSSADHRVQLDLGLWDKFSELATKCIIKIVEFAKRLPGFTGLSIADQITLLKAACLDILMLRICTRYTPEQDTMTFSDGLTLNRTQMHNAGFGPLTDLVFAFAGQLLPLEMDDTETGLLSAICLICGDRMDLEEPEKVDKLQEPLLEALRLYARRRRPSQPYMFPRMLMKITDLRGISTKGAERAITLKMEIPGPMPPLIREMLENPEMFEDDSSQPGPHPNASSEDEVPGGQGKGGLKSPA
Outline: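 TRANS format measured activity of exogenous NR-GAL4 fusion (RARg) in transfected HepG2 liver cells after 24 h dosing. Induced reporter RNA was detected by RT-PCR/capillary electrophoresis fluorescence, analysed in the positive direction against DMSO.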

[20] = read-out: Intercellular Adhesion Molecule 1 (ICAM1), ICAM1 (gene 3383); experiment: BSK_3C_ICAM1: BioMAP Diversity Plus: 3C Assay for Intercellular Adhesion Molecule 1 (ICAM1) Biomarker Activity (AID 2283003); conditions: primary human endothelial cells (HUVEC); actives raise or lower the signal
Outline: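 Chemicals are dosed onto primary human umbilical vein endothelium (3C system). After 24 h, ICAM-1 is measured by ELISA, and responses are fitted bidirectionally relative to DMSO.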

Measured: AC50

CC(C)[C@H](C(=O)O[C@H](C#N)c1cccc(Oc2ccccc2)c1)c1ccc(Cl)cc1
active: [5] 0.938 µM | [13] 9.37 µM | [14] 5 µM
not listed: [15] | [16] | [17] | [18] | [19] | [20]
inactive: all other assays above

CC(C)=CC1C(C(=O)OCN2C(=O)C3=C(CCCC3)C2=O)C1(C)C (centres undefined)
inactive: [1] | [2] | [3] | [7] | [11] | [15]
active: [5] 16.2 µM | [6] 35.4 µM | [8] 12.7 µM | [9] 15.5 µM | [10] 14.4 µM | [16] 15.6 µM | [13] 50 µM | [14] 40.2 µM

CC1(C(=O)Nc2ccc(O)c(Cl)c2Cl)CCCCC1
active: [5] 8.84 µM | [6] 22.2 µM | [13] 50 µM | [14] 9.83 µM
not listed: [15] | [17] | [18] | [19] | [20]
inactive: all other assays above

CCOP(=S)(OCC)Oc1ccc2c(C)c(Cl)c(=O)oc2c1
active: [5] 2.75 µM | [18] 2.3 µM | [14] 3.94 µM
not listed: [4] | [16] | [20]
inactive: all other assays above

C[N+]1(C)CCCCC1
not listed: [12] | [15] | [20]
inactive: all other assays above

CCCOc1nn(C(=O)NS(=O)(=O)c2ccccc2C(=O)OC)c(=O)n1C
active: [9] 0.0593 µM | [10] 1.09 µM
not listed: [12] | [15] | [16] | [17] | [18] | [20]
inactive: all other assays above

CSc1nc(NC(C)C)nc(NC(C)C)n1
active: [5] 10 µM | [13] 47.6 µM | [14] 18.4 µM
not listed: [4] | [12]
inactive: all other assays above
